From PubChem
This is a sample that favours compounds with a hit; in the whole collection about 5.3% have one here.
HIF act – HIF pathway transcriptional activation; AID 1910; U2OS HRE-luciferase reporter, luminescence; normalized: DMSO 0%, desferrioxamine 100%; activation, % at 7.5 µM (by protocol); 0.32% of 300,000 active;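 active means mean activation of at least 10% of the iron chelator positive control signal, with at least half of replicates also reaching 10%; inconclusive means mean and replicate majority disagree about reaching 10%; inactive means mean and most replicates under 10%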
ALR inh – human ALR oxidase inhibition via reduced H2O2; purified ALR, DTT oxidation, H2O2 HRP-luminol luminescence; P55789; 3.8% of 290,000 active; inhibition, % (test concentration not listed);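 active means mean replicate inhibition above about 79%, with every replicate also reaching it, limit read from the data; inconclusive means only one of the two criteria met; inactive means mean below limit and not every replicate reaching it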
Target sequence (P55789 whole entry, looked up): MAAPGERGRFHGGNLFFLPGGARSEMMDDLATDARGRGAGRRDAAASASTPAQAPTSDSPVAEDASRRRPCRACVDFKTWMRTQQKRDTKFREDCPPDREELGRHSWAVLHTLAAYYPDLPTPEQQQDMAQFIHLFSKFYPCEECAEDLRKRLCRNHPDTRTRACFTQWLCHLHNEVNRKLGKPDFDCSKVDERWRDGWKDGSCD
SUMO Mot1 rescue – SUMOylation pathway inhibition by Mot1-301 growth rescue; S. cerevisiae Mot1-301 growth rescue, ATP luminescence, 38.5C; percent above DMSO median, 100 means doubled; growth rescue, % at 18.8 µM; 1% of 320,000 active;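 active means every valid replicate shows activation above 250% relative to neutral control wells; inactive means the rest, any valid replicate at or below 250%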
M18AAP inhibitor – blocks P. falciparum M18 aspartyl aminopeptidase. inhibition, % at 7.35 µM. 1.2% of 290,000 active. recombinant PfM18AAP, H-Glu-NHMec fluorogenic cleavage;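 active means inhibition above the campaign mean inhibition over all tested compounds plus 3 SD, cut at about 28% in these data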
Large screens that a line does not name were inactive.

CCOc1ccc(NC(=O)CSc2nc(O)c(C)c(=O)n2-c2ccc(F)cc2)cc1	ALR inh 100
COc1ccc2c(c1)OC[C@H]1[C@@H]2N2C(=O)CNC(=O)[C@@]2(C)[C@H]1c1ccccc1	none (no result: HIF act, M18AAP inhibitor)
CC(C)(C)c1cn(-c2ccccc2)c(=S)[nH]1	ALR inh inconclusive
COc1ccc(-n2nnnc2SCC(=O)Nc2cccc(NC(C)=O)c2)cc1OC	ALR inh 99
CCOC(=O)Nc1ccc2c(c1)N(CCCN(C)C)c1ccccc1CC2	ALR inh 99
O=C(NN=Cc1ccc(O)cc1)c1ccccc1NS(=O)(=O)c1cccs1	ALR inh 99 (no result: HIF act, M18AAP inhibitor)
CCOC(=O)C(CC)(CCC(=O)O)c1csc(Nc2ccc(C)cc2)n1 (centres undefined)	ALR inh 99
CC(C)CNC(=O)c1cccc(NC(=O)Cc2ccc(Br)cc2)c1	none
CC(=O)Nc1ccc(NC(=O)COC(=O)c2c(C)nn(-c3ccccc3)c2C)cc1	ALR inh 94
Cc1cccc(C(=O)N[C@H](C(=O)Nc2ccc(C)c(S(=O)(=O)N3CCOCC3)c2)C(C)C)c1	none (no result: HIF act, M18AAP inhibitor)
Cc1cc(NC(=O)CSc2nc(=O)n(CCCN(C)C)c3c2CCCC3)no1	none (no result: M18AAP inhibitor)
COc1ccc(N(CC(=O)NCCSC2CCCCC2)S(=O)(=O)c2ccccc2)cc1OC	none
CC(=O)N1N=C(c2ccco2)CC1c1ccc(Br)cc1 (centres undefined)	none
O=c1[nH]c(CSc2nnc3ccccn23)nc2cc(C(F)(F)F)ccc12	none
Cc1ccc(C2C(C(=O)O)c3ccccc3C(=O)N2C)c(C)c1 (centres undefined)	none
O=[N+]([O-])c1cc([N+](=O)[O-])c(Oc2c(F)cccc2F)cc1NN1CCCCC1	none (no result: ALR inh)
CCNc1nc(NC(C)(C)C)nc(N(C#N)CC)n1	none
COC(=O)C(Cc1ccccc1)NC(=O)CCc1c[nH]c2ccccc12 (centres undefined)	none
Cc1[nH]nc(N)c1-c1ccc(Cl)cc1	SUMO Mot1 rescue 287
COCC(=O)N(Cc1cc2cc(C)ccc2[nH]c1=O)c1cccc(C)c1C	ALR inh 82
Cc1cc(C)c(S(=O)(=O)N2CCC(C(=O)NCc3ccco3)CC2)c(C)c1	none
Cc1n[nH]c(C)c1Sc1ccccc1[N+](=O)[O-]	none
COc1ccc(C2c3c(-c4cc(Cl)c(C)cc4O)n[nH]c3C(=O)N2Cc2cccnc2)cc1OC (centres undefined)	none
C[C@H](CO)N1C[C@H](C)[C@@H](CN(C)Cc2ccccc2)Oc2c(NC(=O)C3CC3)cccc2C1=O	none (no result: HIF act, M18AAP inhibitor)
NNC(=O)CSc1ncc(-c2ccccc2)[nH]1	none
COc1ccc(CNC(=O)[C@@H](C)NC(=O)C2CCN(C(=O)[C@@H](N)CCSC)CC2)cc1	SUMO Mot1 rescue 612.2
O=C(/C=C/c1ccc(Cl)cc1Cl)N1CCN(c2ccccc2[N+](=O)[O-])CC1	none
COc1cc(-c2ccccc2)nc(N)n1	none
O=C(CSCc1ccc(Cl)cc1)Nc1ccc(O)cc1C(=O)O	ALR inh 96
O=C(OCC(=O)N1CCC(Cc2ccccc2)CC1)c1cc(Cl)ccc1O	none (no result: M18AAP inhibitor)
COc1ccccc1C(CNC(=O)C(C)Oc1ccc(Br)cc1)N1CCCC1 (centres undefined)	none (no result: M18AAP inhibitor)
O=C(CSc1nc(=O)n(CCN2CCOCC2)c2c1CCC2)Nc1ccc(OC(F)(F)F)cc1	ALR inh 97 (no result: M18AAP inhibitor)
COc1cc(/C=N/n2cnn(Cc3ccccc3Cl)c2=S)cc(OC)c1OC	none
CCOC(=O)c1cc(S(=O)(=O)N(C)Cc2ccccc2)cn1C	none
CCOc1cc(/C=N/Nc2ncnc(Cl)c2N)ccc1O	ALR inh 98.8
Cc1ccc(NC(=O)CSCC#N)cc1Cl	ALR inh 99
O=C(Cc1ccccc1)NCC(=O)OCC(=O)c1cccc([N+](=O)[O-])c1	none
COc1cc(O)c(C(CC(=O)N2CCCC2)c2ccc(N(C)C)cc2)c(OC)c1 (centres undefined)	ALR inh 98.2 (no result: M18AAP inhibitor)
CCn1c(-c2ccccc2)c[nH]c1=S	ALR inh 99.0 (no result: SUMO Mot1 rescue)
CN(CC(=O)Nc1ccccc1N1CCOCC1)S(=O)(=O)c1ccc(Cl)cc1	none
Cn1cnnc1SCc1ccc(C(=O)N/N=C(\CCC(=O)O)c2ccc(C(C)(C)C)cc2)cc1	ALR inh 98 (no result: HIF act)
NC(=O)c1ccc(NC(=O)CSC(=O)c2ccccc2)cc1	ALR inh 99 (no result: HIF act, M18AAP inhibitor)
COc1ccc(OC)c(CNC(=O)C2CCN(S(C)(=O)=O)CC2)c1	none
COc1ccccc1C(=O)NCC(=O)NC(C)CCc1ccccc1 (centres undefined)	SUMO Mot1 rescue 339.6
Cc1ccc(C(=O)NCc2ccco2)cc1Br	none
COc1nc(Cl)cn(-c2ccc(C)cc2)c1=O	none
O=C(Nc1ccccc1)c1nccn1Cc1ccc(F)cc1	none
Cc1cc(-c2ccccc2)n(-c2ccc(C(=O)N3CCN(c4ncccn4)CC3)cc2)n1	none
COc1ccc(NC(=S)N2CCN(C(=O)c3ccccc3)CC2)cc1	HIF act 58
CCC(CC)C(=O)NCCc1ccc(F)cc1	none
NC(=O)c1cc(S(=O)(=O)NCCc2ccc(Cl)cc2)cs1	none
C=CCn1c(SCC(=O)c2ccc(Cl)cc2)nnc1-c1ccc2c(c1)OCO2	ALR inh 92
O=C1NCCCc2c1oc1cc(Br)c(O)c(Br)c21	ALR inh 99
COc1cccc2c1oc1c(SCc3nc4ccccc4[nH]3)nc(C)nc12	none (no result: HIF act, M18AAP inhibitor)
O=C(NN1C(=O)/C(=C/c2cccc(O)c2)SC1=S)c1ccccc1O	ALR inh 99
CCOC(=O)Cc1nn2c(=O)cc(C)nc2s1	ALR inh 93
COCC1COS(=O)(=O)NC1(C)C (centres undefined)	none
O=C(NNC1=C(C(=O)C(F)(F)F)CCC1)c1ccccc1Cl	none (no result: ALR inh)
Cc1n[nH]c(=O)c2c(NC(=O)CSc3nn(-c4ccc(F)cc4)c(=S)s3)oc(C)c12	ALR inh 99 (no result: M18AAP inhibitor)
O=C(Cc1c(C(=O)O)[nH]c2ccccc12)NCCN1CCN(c2cccc(Cl)c2)CC1	ALR inh 88
COc1ccc(NC(=O)CSc2nc(O)cc(=O)n2-c2ccc(OC)cc2)cc1	ALR inh 99
Cc1noc(C)c1S(=O)(=O)N(CC(=O)NCc1ccc2c(c1)OCO2)c1ccc(C(C)C)cc1	ALR inh 95 (no result: HIF act)
O=C(CSc1nc(=O)n(CCN2CCOCC2)c2c1CCCC2)Nc1cccc([N+](=O)[O-])c1	none (no result: M18AAP inhibitor)
CCCOc1ccc(CSC(=N)N)cc1C(=O)OC	ALR inh 98.7
Oc1ccccc1-c1cc(-c2ccc(F)cc2)n[nH]1	none
CCCCn1c(CCl)nc2cc(S(=O)(=O)N3CCOCC3)ccc21	none (no result: HIF act, M18AAP inhibitor)
Cc1nc(N2CCN(C)CC2)c2c(C)c(C(=O)Nc3ccc(C)c(F)c3)sc2n1	ALR inh 96
N#CCC(=O)N/N=C/c1cccc(Oc2ccccc2)c1	M18AAP inhibitor 30
